High-throughput results: PubChem, National Center for Advancing Translational Sciences (NCATS)
Akt phos inh – HTS Assay for Inhibitors of Akt Phophorylation: Primary Screen; Neuro2A IGF-stimulated pAkt S473 HTRF, 20 min; hits give low values; activity change, % for hits at 50 µM; hit rate 0.32% among 360,000; in the data active = activity change below about -80%; inconclusive = mostly about -51% to -80%
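Neuro2A cells (4,500/well, DMEM with 0.5% FBS) were treated with compound at a single 50 µM final concentration, stimulated with 6 nM IGF for 20 min at 37 °C, and lysed. Phospho-Akt Ser473 was read by HTRF as 665/615 ratio ×10^4.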
RXFP1 antag – qHTS Assay for Antagonists of the Relaxin Receptor RXFP1; hit rate 0.59% among 350,000; Relaxin receptor 1 (Homo sapiens), Q9HBX9; activity change, negative = inhibition, % at 57.5 µM; HEK293-RXFP1, relaxin-stimulated cAMP HTRF, 30 min; hits give low values;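 active = activity change of -60% or lower, but not beyond a set lower limit; inconclusive = change between -60% and -40%, or beyond the set limit; inactive = change above -40%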
Target sequence (Q9HBX9 whole entry, looked up): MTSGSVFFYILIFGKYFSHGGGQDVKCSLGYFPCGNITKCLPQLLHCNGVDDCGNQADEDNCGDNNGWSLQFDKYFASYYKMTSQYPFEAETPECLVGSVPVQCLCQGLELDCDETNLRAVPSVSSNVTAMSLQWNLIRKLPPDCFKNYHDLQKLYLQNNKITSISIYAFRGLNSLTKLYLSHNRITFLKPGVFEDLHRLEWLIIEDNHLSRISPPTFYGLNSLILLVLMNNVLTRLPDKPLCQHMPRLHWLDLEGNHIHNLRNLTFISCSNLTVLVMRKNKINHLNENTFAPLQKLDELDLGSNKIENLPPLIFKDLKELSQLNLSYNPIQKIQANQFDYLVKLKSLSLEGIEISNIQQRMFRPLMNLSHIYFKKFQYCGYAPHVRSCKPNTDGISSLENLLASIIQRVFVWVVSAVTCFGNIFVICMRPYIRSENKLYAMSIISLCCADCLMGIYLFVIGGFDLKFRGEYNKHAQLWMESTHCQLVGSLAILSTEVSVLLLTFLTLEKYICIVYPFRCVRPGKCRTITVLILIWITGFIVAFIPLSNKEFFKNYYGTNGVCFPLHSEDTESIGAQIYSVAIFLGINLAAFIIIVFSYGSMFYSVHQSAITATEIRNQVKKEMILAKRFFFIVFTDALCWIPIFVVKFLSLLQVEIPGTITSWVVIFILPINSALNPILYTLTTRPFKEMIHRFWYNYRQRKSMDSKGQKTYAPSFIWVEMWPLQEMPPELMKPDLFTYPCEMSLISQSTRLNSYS
gsp antag – qHTS for Antagonists of gsp, the Etiologic Mutation Responsible for Fibrous Dysplasia/McCune-Albright Syndrome: qHTS | Potency, µM (doses to about 76.9 µM), actives largely listed as inhibitors | gsp-mutant cells, cAMP HTRF, 30 min | hit rate 0.4% among 340,000 | AID 624288, 2012; calls by dose curve; cell line not stated here;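 also: intracellular cAMP measured with PDE inhibitor Ro 20-1724 present during compound exposure; nearly all actives have a fitted effect of over 65% in size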
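G418-selected cells were plated in DMEM/10% FBS for 16-24 h at 37C, then treated with compounds plus the PDE inhibitor […] (300 uM solution added) for 30 min at 37C. Intracellular cAMP was measured by HTRF after 30 min lysis at room temperature.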
gsp agonist – qHTS for Agonist of gsp, the Etiologic Mutation Responsible for Fibrous Dysplasia/McCune-Albright Syndrome: qHTS; hit rate 0.13% among 340,000; gsp mutant cells, cAMP HTRF, 30 min; Potency, µM (series often up to 76.9 µM), usual class: activators; AID 624287, 2012; active = well fitted activation curve with a large enough effect; inconclusive = small, poorly fitted or top-dose-only effect, or another doubt; inactive = no such curve, though single readings can be large or run the other way; cell line not stated here;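 also: phosphodiesterase inhibitor Ro 20-1724 added with compounds to block cAMP breakdown; nearly all actives have a fitted effect of over 60% in size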
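Cells stably selected in G418 were plated at 2000/well, grown 16-24 hr, then given compounds in DMSO with the PDE inhibitor […] (300 uM solution added) for 30 min at 37C; cAMP was read by HTRF.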
RXFP1 ag – qHTS Assay for Agonists of the Relaxin Receptor RXFP1; Relaxin receptor 1 (Homo sapiens), Q9HBX9; HEK293T-RXFP1 cAMP TR-FRET, 30 min; response scale: percent of porcine relaxin response, buffer zero; Potency, µM (titrated, usually from 57.5 µM), hits mostly activators; hit rate 0.3% among 370,000; active = well fitted activation curve with a large enough effect; inconclusive = small, poorly fitted or top-dose-only effect; also: nearly all actives have a fitted effect of over 60% in size
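Agonist response is measured as cAMP accumulation in an RXFP1-transfected HEK293T line under PDE4 inhibition. Values are scaled between buffer-only and 29 nM porcine relaxin, and EC50s come from standard Hill equation fits.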
Each line names hits and unclear results; the compound was inactive in the other large screens. Rows were chosen to be rich in hits. Some 1.2% of all compounds tested hit in one or more screens of this group.

COc1ccc(CNC(=O)c2ccc3c(=O)n(CCCN4CCCC4=O)c(=S)[nH]c3c2)cc1	RXFP1 antag -116
CCC(=O)N1c2ccc(S(=O)(=O)CCC(=O)Nc3ccc(Br)c(C)c3)cc2CC1C (stereo unspecified)	none (no result: Akt phos inh, RXFP1 antag, gsp antag, gsp agonist)
Cc1[nH]c2ccc(C(=O)NCCc3ccccc3Cl)cc2c1C	none (no result: Akt phos inh, gsp antag, gsp agonist)
Cc1ccc(S(=O)(=O)N2CCN(C(=O)CN3C(=O)NC4(CCCCC4)C3=O)CC2)c(C)c1	RXFP1 antag -61
CCOc1cccc(-c2c(C(=O)N/N=C/c3sccc3C)nnn2-c2nonc2N)c1	gsp antag inconclusive
COc1cccc(CNC(=O)CSCc2cnn(-c3ccccc3)c2-n2cccc2)c1OC	Akt phos inh -119%, gsp antag inconclusive
Cc1ccc(-c2cn(-c3ccccc3)c(=S)[nH]2)cc1C	RXFP1 antag -77
CCN[C@@H]1C[C@H](N)[C@@H](OC2OC(CN)=CCC2N)[C@H](O)[C@H]1O[C@H]1OC[C@](C)(O)[C@H](NC)[C@H]1O (stereo partly specified)	none (no result: Akt phos inh, gsp antag, gsp agonist, RXFP1 ag)
CCOc1cccc(C2/C(=C(/O)c3ccc4c(c3)CC(C)O4)C(=O)C(=O)N2Cc2ccncc2)c1 (stereo unspecified)	gsp agonist 5µM, RXFP1 ag inconclusive
COc1ccc(S(=O)(=O)Nc2cccc(-c3ccc(N4CCCC4)nn3)c2)cc1F	none (no result: Akt phos inh, gsp antag, gsp agonist)
COc1ccc(-c2nc(CN3CCC(C(=O)NCCCN4CCN(c5ccccc5F)CC4)CC3)c(C)o2)cc1OC	none (no result: Akt phos inh, gsp antag, gsp agonist)
CC(C)(C)c1ccc(C2/C(=C(\O)c3ccc4c(c3)OCCO4)C(=O)C(=O)N2CCCN2CCOCC2)cc1 (stereo unspecified)	gsp agonist inconclusive
CC(=O)c1ccc(N=Nc2ccc(C)cc2)cc1	none
CCOc1ccc(/C=N/NC(=O)Cc2ccccc2)cc1CN1CC2CC(C1)c1cccc(=O)n1C2 (stereo unspecified)	gsp antag 35µM (no result: RXFP1 antag, gsp agonist)
CC(=O)Nc1ccn(C2COC(COC(=O)c3ccccc3)O2)c(=O)n1 (stereo unspecified)	none (no result: Akt phos inh, gsp antag, gsp agonist, RXFP1 ag)
CC1C(=O)N2CCCc3cc(S(=O)(=O)Nc4ccc(Br)cc4F)cc1c32 (stereo unspecified)	none (no result: Akt phos inh, gsp antag, gsp agonist)
COc1ccc(OC)c(CCNC(=O)CCn2c(=O)c3cccn3c3cccnc32)c1	none (no result: Akt phos inh, gsp antag, gsp agonist)
CC1(C(=O)O)CC(C)(C(=O)O)CC(C)(C(=O)O)C1 (stereo unspecified)	Akt phos inh -119%
COc1ccccc1OCc1ccc(C(=O)OCC2CCCO2)o1 (stereo unspecified)	Akt phos inh -119%
CC(C)OC(=O)c1c(NC(=O)c2cc3nc(-c4ccccc4)cc(C(F)(F)F)n3n2)sc2c1CCCC2	none (no result: Akt phos inh, gsp antag, gsp agonist)
O=C(Nc1ccc(F)cc1)N1CCOCC1	none (no result: Akt phos inh)
CN(C)CCOC(c1ccccc1)c1ccc(Br)cc1 (stereo unspecified)	none (no result: Akt phos inh, gsp antag, gsp agonist, RXFP1 ag)
CC(C)CC(C)c1cc(N)nc2nc3ccccc3n12 (stereo unspecified)	RXFP1 antag -61
CCC(=O)N1CCN(c2ccccc2NC(=O)c2ccc(-c3cccc([N+](=O)[O-])c3)o2)CC1	gsp antag 5.6µM
CC(C)c1ccc(NC(=O)c2cnn(-c3ccccc3)c2NC(=O)c2ccco2)cc1	gsp antag 40µM, gsp agonist inconclusive
S=c1[nH]ccc2ccccc12	gsp agonist 5µM (no result: RXFP1 ag)
CC(=O)N[C@@H](CCC(N)=O)C(=O)O	none (no result: Akt phos inh, gsp antag, gsp agonist, RXFP1 ag)
C=C1c2cccc(O)c2C(O)=C2C(=O)[C@]3(O)C(O)=C(C(N)=O)C(=O)[C@@H](N(C)C)[C@@H]3[C@@H](O)[C@H]12	RXFP1 antag -70 (no result: gsp agonist)
COc1cccc(-n2nc3c(-n4ncc(C#N)c4N)nnc(C)c3c2C)c1	Akt phos inh -123%, gsp agonist inconclusive, RXFP1 ag inconclusive
CCOc1ccc(/C=N/NC(=O)c2ccc(O)cc2)cc1CN1CC2CC(C1)c1cccc(=O)n1C2 (stereo unspecified)	gsp antag 40µM (no result: RXFP1 antag, gsp agonist)
Cc1ccc(Nc2c(F)cccc2Cl)c(CC(=O)O)c1	none (no result: Akt phos inh, gsp antag, gsp agonist, RXFP1 ag)
Cc1ccc(S(=O)(=O)Nc2ccccc2C(=O)Nc2nc(-c3ccc(F)cc3)cs2)cc1	none (no result: RXFP1 antag)
COc1ccc(Cn2c(O)cc(=O)[nH]c2=O)cc1	none
COc1ccc(OC)c(CCNC(=O)c2c(C)nn(-c3ccc(F)cc3)c2-n2cccc2)c1	none (no result: Akt phos inh, RXFP1 antag, gsp antag, gsp agonist)
C=CCN1C(=O)C(O)(CC(=O)c2ccccc2)c2ccccc21 (stereo unspecified)	Akt phos inh -109%
Cc1cc(O)c(CN2CCN(c3ccccc3)CC2)c2oc(=O)cc(C)c12	RXFP1 ag 18µM (no result: Akt phos inh, gsp antag, gsp agonist)
CCCOc1ccc(C2=NNC(c3cccs3)=Nc3ccc(OC)cc32)cc1	Akt phos inh -125%
Cc1ccccc1-c1nnn(Cc2cccc(S(=O)(=O)N3CCOCC3)c2)n1	gsp antag 35µM
CCOC(=O)C1(Cc2ccccc2C(F)(F)F)CCN(C2CCN(C(C)=O)CC2)CC1	RXFP1 antag -63
Cc1ccc(/C=C(\C#N)C(=O)NC(C)C)o1	none
CCOC(=O)c1sc2nc(CC(=O)OC)nc(NCc3ccco3)c2c1C	gsp antag inconclusive, gsp agonist inconclusive (no result: RXFP1 antag)
CCCCNC(=O)Cn1cnc2c(cnn2-c2ccc(C)c(C)c2)c1=O	Akt phos inh -84%
COc1ccc2c(c1)C(c1cccs1)=NNC(c1ccncc1)=N2	none
O=C(COc1ccccc1[N+](=O)[O-])OCC(=O)c1ccc(Br)s1	gsp agonist 10µM (no result: RXFP1 ag)
COc1ccccc1NC(=O)c1ccc(C)c(S(=O)(=O)N2CCCCC2)c1	none
CC(C)Oc1ccc(CNC(=O)C(C)n2ccc3cc(S(=O)(=O)N4CCCCCC4)ccc32)cc1 (stereo unspecified)	none (no result: Akt phos inh, gsp antag, gsp agonist)
O=C(CSc1nc(-c2ccc(Cl)cc2)[nH]c(=O)n1)Nc1cccc(Cl)c1	RXFP1 antag -70
Cc1nnc(NC(=O)c2nc(S(=O)(=O)Cc3ccccc3C)ncc2Cl)s1	gsp antag inconclusive
COc1ccc(OC)c(NC(=O)c2cc3oc4ccccc4c3cc2O)c1	gsp antag inconclusive, gsp agonist 32µM
CC(C)(C)c1ccc(-c2nc(SCC(=O)Nc3ccccc3F)n3[nH]c(=O)cc3n2)cc1	RXFP1 antag -64 (no result: Akt phos inh, gsp antag, gsp agonist)
Cc1ccccc1N/N=C/c1sc(=O)n(Cc2cccc(C(=O)O)c2)c1Cl	RXFP1 antag -73, gsp antag inconclusive, gsp agonist inconclusive
COc1ccc(Br)cc1CC1C(=O)Nc2ccccc21 (stereo unspecified)	RXFP1 antag -69 (no result: Akt phos inh, gsp antag, gsp agonist)
Cc1ccccc1N(C(=O)c1snc(C(N)=O)c1N)C(C(=O)NCc1ccccc1)c1ccc(O)cc1 (stereo unspecified)	none
CC(C)(C)C1CCC(CC2=C(O)c3ccccc3C(=O)C2=O)CC1 (stereo unspecified)	none (no result: Akt phos inh, gsp antag, gsp agonist, RXFP1 ag)
O=S(=O)(NCCc1nnc2ccc(SCc3c(F)cccc3Cl)nn12)c1ccccc1	none (no result: Akt phos inh, gsp antag, gsp agonist)
Clc1ccc(C(c2ccccc2Cl)C(Cl)Cl)cc1 (stereo unspecified)	RXFP1 antag -74 (no result: Akt phos inh, gsp agonist)
Cc1cc(C)cc(N2C(=O)CSC23C(=O)N(Cc2c(F)cccc2Cl)c2ccccc23)c1 (stereo unspecified)	none (no result: Akt phos inh, RXFP1 antag, gsp antag, gsp agonist)
Cc1nnc(SCc2ccccc2Cl)c2cc3occc3n12	none (no result: Akt phos inh, gsp antag, gsp agonist)
CC(=O)c1ccc(N2CCN(c3ccc(C(N)=O)cc3[N+](=O)[O-])CC2)cc1	gsp antag 32µM
